# Screening data (PubChem BioAssay)
# The list is not random: actives were taken first. Their share in the collection is about 19%.
# ELG1 DNA repair – inhibitors of ELG1-dependent DNA repair in HEK293T cells | HEK293T ELG1-luciferase reporter, luminescence, 16 h; DNA damage induced by 5-fluorouridine | Potency, µM (doses to about 46.1 µM), inactives show at the top dose activity change, negative = inhibition, most hits filed as inhibitors | hit rate 2.3% among 330,000 | AID 504467; also: potency is read from the fitted curve at half-maximal effect; nearly all actives have a fitted effect of over 55% in size
#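 Reporter activity after DNA damage by 5-fluorouridine is monitored. Compound-treated cells incubate 16 hr at 37 °C, then ONE-Glo is added for 30 min before luminescence reading.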
# TDP1 cell noCPT – qHTS for Inhibitors of human tyrosyl-DNA phosphodiesterase 1 (TDP1): qHTS in cells in absence of CPT. DT40 Tdp1-/- hTDP1 cells, no CPT, ATP luminescence, 48 h. Potency, µM (top dose mostly 46.2 µM), for the others: at the top dose activity change, negative = growth inhibition, most hits filed as inhibitors. hit rate 15% among 420,000. AID 686978, 2013; also: potency is read from the fitted curve at half-maximal effect; nearly all actives have a fitted effect of over 55% in size
#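 Readout: luminescence from CellTiter-Glo after 30 min in the dark at RT. Cells: DT40 Tdp1-/- with stable hTDP1, 400/well. Exposure: compounds alone, ≥48 hr, 37 °C.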
# TDP1 cell CPT – growth inhibition of DT40 Tdp1-/-;hTDP1 cells with camptothecin (screen for TDP1 inhibitors); chicken DT40 Tdp1-/-;hTDP1 cells + 20 nM CPT, ATP luminescence, 48 h; Potency, µM (highest dose often 46.2 µM), inactives show top-dose activity change, negative = growth inhibition, hits mostly inhibitors; hit rate 12% among 420,000; AID 686979; also: potency is read from the fitted curve at half-maximal effect; nearly all actives have a fitted effect of over 55% in size
#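 Chicken DT40 Tdp1-/- cells stably complemented with human TDP1 were seeded at 400 cells/well in medium containing 20 nM camptothecin, exposed to pin-transferred compounds, and grown at 37 °C for at least 48 hr. Viability was read as ATP luminescence.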
# IL-1B inflam inh – inflammasome signaling inhibition, IL-1 beta readout; hit rate 4.7% among 360,000; AID 743279; THP-1 LPS/ATP IL-1B secretion, AlphaLISA, 16 h; hits give low values; activity change, % at 57.5 µM; in the data active = activity change below about -50%; inconclusive = mostly about -30% to -49%
#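 THP-1 cells pretreated 1 hr with compounds (up to 57.5 uM final), then stimulated with LPS (250 ng/mL final) plus ATP (1.25 mM final); secreted IL-1B measured by AlphaLISA after 16 hr, decreased signal indicating inhibition.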
# TDP1 inh – blocks human tyrosyl-DNA phosphodiesterase 1. Q9NUW8. recombinant TDP1, AlphaScreen DNA substrate cleavage. Potency, µM (series often up to 130 µM), inactives show at the highest dose activity change, negative = inhibition, usual class: inhibitors. hit rate 0.28% among 350,000. AID 485290; also: potency is read from the fitted curve at half-maximal effect; nearly all actives have a fitted effect of over 40% in size
# Target sequence (Q9NUW8 whole entry, looked up): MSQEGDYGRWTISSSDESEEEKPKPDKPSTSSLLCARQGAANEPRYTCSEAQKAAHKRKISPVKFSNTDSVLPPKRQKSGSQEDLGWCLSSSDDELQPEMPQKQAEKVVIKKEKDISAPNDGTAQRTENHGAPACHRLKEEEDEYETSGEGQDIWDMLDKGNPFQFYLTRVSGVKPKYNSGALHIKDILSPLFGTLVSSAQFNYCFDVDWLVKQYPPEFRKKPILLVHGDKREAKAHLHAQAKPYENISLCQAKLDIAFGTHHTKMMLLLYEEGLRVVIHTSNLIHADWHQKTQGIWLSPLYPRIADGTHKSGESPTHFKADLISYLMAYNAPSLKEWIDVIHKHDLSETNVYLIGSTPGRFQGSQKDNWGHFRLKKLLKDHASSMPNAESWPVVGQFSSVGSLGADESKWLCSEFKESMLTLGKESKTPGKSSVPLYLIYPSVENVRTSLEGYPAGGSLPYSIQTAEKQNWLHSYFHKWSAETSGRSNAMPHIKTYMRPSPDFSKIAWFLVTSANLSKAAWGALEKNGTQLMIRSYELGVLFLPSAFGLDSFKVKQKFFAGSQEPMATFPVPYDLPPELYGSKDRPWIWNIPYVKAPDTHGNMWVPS
#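 Enzyme-compound mixtures sat 15 min at room temperature, followed by a 5 min reaction with 15 nM final substrate and 10 min with AlphaScreen beads. Recombinant human Tdp1 was used at 1 nM final.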
# Giardia killer – kills Giardia lamblia. Giardia lamblia trophozoite viability. activity change, % at 7.66 µM, hits read low. hit rate 0.15% among 340,000. AID 540267; in the data active = activity change below about -80%; inconclusive = between about -30% and that limit;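 also: parasites exposed to compound for two days anaerobically before the ATP read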
#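 Trophozoites 100 cells/well + cpd; 48 hrs, 37 deg C, anaerobic. ATPLite 1-Step added, 15-30 min RT, luminescence read (ATP-based viability).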
# Numbers without * were called inactive; i = inactive; u = inconclusive; x = no result shown; [ ] = remark or other dose. Unless noted, calls follow the shape of the dose curve; as a rule, active = well fitted curve in the direction sought with a large enough effect; inconclusive = small, poorly fitted or top-dose-only effect, or another doubt; inactive = no such curve, though single readings can be large; an effect the other way counts as inactive or inconclusive. % is scaled to controls: 0 for no effect and ±100 for the full control effect.
SMILES,ELG1 DNA repair,TDP1 cell noCPT,TDP1 cell CPT,IL-1B inflam inh,TDP1 inh,Giardia killer
Cc1ccc2c(c1)ncc[n+]2CC(=O)c1ccc(Cl)cc1Cl,x,-29.3%,-12.0%,x,x,x
COc1ccccc1N1CCN(C(=O)CSc2nc3ccccc3nc2N2CCC(C)CC2)CC1,25.9µM*,23.1µM*,20.6µM*,u,-2.4%,7.7
COc1ccc2nc(N(CCN(C)C)C(=O)c3ccc4c(c3)OCCO4)sc2c1,-6.2%,8.3%,6.3%,-10.1,6.1%,25.8
Cn1ccnc1C(=O)c1cccc(Br)c1,16.3%,-7.4%,-0.7%,-4.5,0.4%,8.5
COC(=O)c1sc(NC(=O)c2cc3nc(-c4ccc(Br)cc4)cc(C(F)(F)F)n3n2)c(C(=O)OC)c1C,x,u,u,x,5.4%,x
CCN1C(=O)/C(=C\c2nc3ccccc3c(=O)n2CC)c2ccccc21,u,29.1µM*,16.4µM*,-86.1*,3.6%,-1.9
Cn1c(=O)oc2cc(S(=O)(=O)N3CCCC(C(=O)NCCc4ccc(Cl)cc4)C3)ccc21 (stereo not given),x,u,-3.3%,x,9.0%,x
CCOC(=O)c1[nH]cnc1C(=O)Nc1ccccc1,-8.3%,-1.3%,4.6%,0.0,2.5%,16.3
CCOC(=O)CCc1cc(F)c(S(=O)(=O)N2CCN(S(=O)(=O)c3ccc4c(c3)OCCO4)CC2)cc1F,x,x,x,x,0.1%,x
Cc1[nH]n(-c2ccc(Cl)cc2)c(=O)c1N=Nc1cccnc1,u,16.4µM*,18.4µM*,13.7,-0.6%,-19.0
COc1ccc(C2C3C=CCC(c4cccc(/C=C/c5ccccc5)c4)C3C(=O)N2Cc2ccccc2)cc1Cl (stereo not given),x,x,x,x,12.1%,-23.4
CCOc1ccc2[nH]cc(-c3csc(N)n3)c2c1,-20.3%,10.3µM*,u,-4.7,x,15.7
CCc1ccccc1NC(=O)c1ccc(OCc2c(C)noc2C)cc1,u,-28.1%,-2.5%,-12.5,1.1%,10.5
CC(Sc1nnc(-c2ccco2)n1C)C(=O)N1C(C)CCCC1C (stereo not given),1.7%,-12.9%,3.1%,10.5,3.8%,-8.3
COc1ccccc1-c1noc(-c2ccc(N3CCC(C)CC3)c([N+](=O)[O-])c2)n1,x,13µM*,u,x,8.6%,x
COc1ccc2c(CNCc3cccs3)c(C(=O)O)n(Cc3ccccc3F)c2c1,x,-28.2%,u,x,7.7%,x
CCCS(=O)(=O)N1CCCC(C(=O)N2CCC(Cc3ccccc3)CC2)C1 (stereo not given),-19.2%,14.6µM*,u,-20.9,4.5%,13.1
COc1ccc(-c2ccc(CN3C(C(C)C)C(=O)N(Cc4cn(CC5CCCCC5)nn4)CCS3(=O)=O)cc2)cc1 (stereo not given),x,16.4µM*,14.6µM*,-6.3,x,x
COc1cccc(CNC(=O)c2ccc3c(=O)n4nc(Nc5ccccc5)sc4nc3c2)c1,x,u,8.2µM*,x,8.3%,x
CCCCNC(=O)C[C@@H]1C[C@@]2(C(=O)OC)CCCCC=C2N(Cc2cccc3ccccc23)C1=O,x,u,u,-21.8,x,x
COC(=O)C1=C(C)[C@@H](O)[C@@H](C)[C@H](c2c(OC)c(OC)c(C)c(OC)c2OC)O1,x,x,x,x,5.8%[21 µM],x
O=C(Nc1ccccc1Cl)c1cc2c(-c3ccccc3)nn(-c3ccccc3)c2s1,x,x,x,x,-2.1%,x
Cc1cc(OCc2cc(C(=O)N(C)C3CCOC3)no2)cc(C)c1Cl (stereo not given),u,16.4µM*,16.4µM*,-17.6,0.7%,-10.5
CC1CN(C(=O)CCC(=O)NCc2ccccn2)c2ccccc2O1 (stereo not given),20.4%,4.3%,13.1%,-6.2,x,3.0
COCCCNC(=O)C[C@H]1C[C@H](C(=O)N2CCOCC2)[C@@]2(CCC3CCCC3)c3[nH]c4ccc(Cl)cc4c3CCN2C1=O,-12.0%,u,20.6µM*,-1.9,0.2%[56.1 µM],7.1
SMILES,ELG1 DNA repair,TDP1 cell noCPT,TDP1 cell CPT,IL-1B inflam inh,TDP1 inh,Giardia killer
CC1CC(C)CN(C(=O)C(C)N(C)CC(=O)Nc2ccc(Cl)cc2)C1 (stereo not given),u,14.6µM*,16.4µM*,0.0,-5.4%,-20.3
O=C(CCNS(=O)(=O)c1ccccc1C(F)(F)F)N1CCN(C(c2ccccc2)c2ccccc2)CC1,-15.4%,8.2µM*,11.6µM*,-3.6,5.1%[0.505 µM],-17.1
COc1ccc(-c2cc(C3CCN(c4ccc(C(C)=O)cc4[N+](=O)[O-])CC3)[nH]n2)cc1,u,5.17µM*,5.8µM*,-71.2*,9.9%,2.0
O=C1CCN(S(=O)(=O)c2cccs2)c2ccc(C(F)(F)F)cc2N1,11.7%,4.9%,4.4%,u,2.3%,23.3
COCCCn1c(SCC(=O)Nc2ccc(OC)cc2)nc2c(sc3ccccc32)c1=O,x,-4.2%,5.5%,x,9.3%,x
Cc1ccc(NC(=O)CN(C)C(C)C(=O)Nc2ccc(S(=O)(=O)N3CCCC3)cc2)cc1 (stereo not given),u,23.1µM*,18.4µM*,-15.8,x,1.9
O=C(CNC(=O)c1ccccc1Cl)N/N=C/c1ccc([N+](=O)[O-])s1,u,20.6µM*,20.6µM*,-55.6*,-0.6%,u
CCCC(=O)Nc1nn(C)c2nc3c(C)cccc3cc12,0.3%,-29.3%,-11.6%,35.2,-2.1%,-13.1
CCC(COC)NC(=O)c1cnn(-c2ncc3c(n2)-c2ccccc2CC3)c1C (stereo not given),x,u,-3.4%[9.04 µM],x,x,x
CCc1cccc2c(/C=N/NC(=O)c3cccc(S(=O)(=O)Nc4ccccc4Cl)c3)c[nH]c12,-12.8%,u,u,27.2,5.9%,39.5
Cc1cc(=O)[nH]c(Nc2ccc(N(C)C)cc2)n1,2.7%,-4.6%,15.1%,9.3,6.5%,8.7
C=CCN1C(=O)/C(=C/c2ccc(OC(C)=O)c(OCC)c2[N+](=O)[O-])SC1=S,u,u,u,-75.8*,-1.2%,0.3
OC1(c2cccnc2)CCN(Cc2ccc3c(c2)CN(Cc2cc(F)cc(F)c2)CCO3)CC1,x,u,4.9%[9.04 µM],x,x,x
COc1ccc(C(CNC(=O)c2cc3ccccc3cc2O)N2CCOCC2)cc1 (stereo not given),u,u,u,-7.0,x,8.2
O=C(CCS(=O)(=O)c1ccccc1)N1CCN(c2ccccc2)CC1,u,-28.6%,-28.4%,i,3.2%,-9.2
CCNC(=O)/C=C1\NC(C)(C)Cc2c1ccc1ccccc21,0.0%,20.6µM*,u,u,-5.6%,6.1
O=C(CN(Cc1ccco1)Cc1cccs1)N1CCN(S(=O)(=O)c2cccc(F)c2)CC1,0.0%,18.4µM*,23.1µM*,-24.3,2.3%,21.8
CN(CCc1ccccn1)C(=O)CCC1CCCN(C(=O)c2c3c(nn2C)CCCC3)C1 (stereo not given),u,-29.5%,-5.8%,23.9,3.0%,-14.4
